Our source for the inhibition values is PubChem BioAssay AID2240 (Broad Institute, 2010).

Hit rate of the full screen: of about 37,000 compounds, about 100 (0.27%) were called active. The list comes from a sample in which actives are over-represented; it also holds similar structures and randomly drawn compounds. A number with no mark means an inactive call. Rule as the data show it: active = inhibition above about 85%; inconclusive = no clear call, values can overlap the other calls; inactive = below about 68%.

This test in a line: inhibitors of MITF, primary screen, MITF inhibitor project, cell-based, luminescence (AID 2240).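 Also: human melanocyte line stably carrying TRPM1 promoter luciferase reporter.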 To be noted: TRPM1 promoter luciferase, 24 h, stronger effect = higher value, concentration not given here.
For the compound `C[C@H]1CN([C@@H](C)CO)C(=O)c2cc(NC(=O)NC3CCCCC3)ccc2O[C@@H]1CN(C)C(=O)Nc1cccc2ccccc12`, the inhibition (as a rule, the drop in the measured response relative to a control, in per cent) is 10.4%.
`C[C@@H]1CCCCO[C@@H](CN(C)C(=O)Nc2cccc3ccccc23)[C@@H](C)CN([C@H](C)CO)C(=O)c2cc(NS(C)(=O)=O)ccc2O1`: the inhibition is -18.2%.
Next, `CS(=O)(=O)N(CC(=O)Nc1ccc(Br)cc1)c1cc(Cl)c(Cl)cc1Cl`: -6.97%; `Cc1ccc(-n2c(SCC(=O)Nc3ccccc3F)nnc2-c2ccccc2)cc1C`: 10.1%; `COc1ccc(S(=O)(=O)N(C)C[C@@H]2Oc3ccc(NS(=O)(=O)c4cn(C)cn4)cc3C(=O)N([C@@H](C)CO)C[C@@H]2C)cc1`: -3.33%.
`Cc1ccc2oc3c(c(=O)c2c1)C(c1ccc([N+](=O)[O-])cc1)N(CCCN1CCOCC1)C3=O` (centres undefined): the inhibition was -26.1%.
On to `C[C@H]1CN([C@@H](C)CO)C(=O)Cc2cc(NC(=O)NC3CCCCC3)ccc2O[C@H]1CN(C)S(=O)(=O)c1cccs1`, for which the inhibition is 6.16%.
Regarding `COc1ccc(NC(=O)N(C)C[C@H]2Oc3c(NC(=O)C4CC4)cccc3C(=O)N([C@@H](C)CO)C[C@@H]2C)cc1`, the inhibition is 0.647%.
For the compound `COc1ccc(NC(=O)Nc2ccc3c(c2)CC(=O)N([C@@H](C)CO)C[C@H](C)[C@@H](CN(C)CC2CCCCC2)O3)cc1`, the inhibition is -0.386%.
To `C[C@H](CO)N1C[C@H](C)[C@H](CN(C)C(=O)Nc2ccc3c(c2)OCO3)Oc2ccc(NC(=O)Nc3ccccc3)cc2CC1=O` belongs -9.08%.
Consider `CCCCn1c(O)c(C#N)c(C)cc1=O`, for which the inhibition was -16.6%.
Next, `COc1cc(S(=O)(=O)NCCN2CCOCC2)ccc1Br`: 1.46%; `C[C@@H]1CN([C@H](C)CO)C(=O)c2cc(NS(=O)(=O)c3cn(C)cn3)ccc2O[C@H]1CN(C)S(=O)(=O)c1ccc(Cl)cc1`: -0.174%.
Next, `NC(=S)c1cnn2c(C(F)(F)F)cc(C(F)(F)F)nc12`: 6.61%.
On to `COc1ccc(NC(=O)CN(C)S(=O)(=O)c2ccccc2)cc1OC`, for which the inhibition was -9.83%.
Turning to `CN(CC(=O)Nc1ccc(Br)cc1)S(=O)(=O)c1ccc2ccccc2c1`, the inhibition is 11%.
To `C[C@@H]1CCCCO[C@H](CN(C)C(=O)NC2CCCCC2)[C@@H](C)CN([C@H](C)CO)C(=O)c2cc(NS(=O)(=O)c3ccc(F)cc3)ccc2O1` belongs 0.476%.
To `C[C@H]1CN([C@@H](C)CO)C(=O)Cc2cc(NS(=O)(=O)c3ccc(Cl)cc3)ccc2O[C@H]1CN(C)S(C)(=O)=O` belongs 0.52%.
Turning to `O=C1c2ccccc2S(=O)c2ccccc2S(=O)(=O)N1Cc1ccccc1` (centres undefined), the inhibition is 46.6%.
Take `C[C@H]1CN([C@@H](C)CO)C(=O)Cc2cc(NS(=O)(=O)c3cccs3)ccc2O[C@@H]1CN(C)S(=O)(=O)c1cn(C)cn1`: the inhibition was -7.83%.
Regarding `COc1ccc(C)cc1S(=O)(=O)N1CCCC(C(=O)Nc2ccccc2C(F)(F)F)C1` (centres undefined), the inhibition is 4.41%.
With `Cc1cccc(C)c1NC(=O)C(C)N(c1ccc(Cl)cc1)S(C)(=O)=O` (centres undefined), the inhibition is -20.7%.
To `O=S(=O)(c1ccccc1)c1nc(-c2ccccc2F)oc1NCc1cccnc1` belongs -15.8%; to `C/C=C(/C)C(=O)O[C@H]1CC(C)(C)C[C@H]2C3=CCC4[C@@]5(C)CC[C@H](O[C@@H]6O[C@H](C(=O)O)[C@@H](O[C@@H]7O[C@H](CO)[C@H](O)[C@H](O)[C@H]7O[C@@H]7O[C@H](CO)[C@@H](O)[C@H](O)[C@H]7O)[C@H](O)[C@H]6O[C@@H]6O[C@@H](C)[C@H](O)[C@@H](O)[C@H]6O)C(C)(C)C5CC[C@@]4(C)[C@]3(C)[C@@H](OC(C)=O)[C@@H](O)[C@@]12COC(C)=O` (some centres undefined), 50.5%.
Take `O=C(c1nc2ncccn2n1)N(Cc1ccccc1)Cc1ccccc1`: the inhibition was 3.11%.
`C[C@@H]1CN([C@@H](C)CO)C(=O)c2cc(NC(=O)C3CCCCC3)ccc2O[C@@H]1CN(C)Cc1ccc(C(=O)O)cc1`: the inhibition was 1.31%.
On to `C=C1C(=O)O[C@H]2C3=C(C)C[C@H](OC(C)=O)C[C@]3(C)CC[C@@H]12`, for which the inhibition was 8.27%.
`COc1cc(NC(=S)NCCN2CCOCC2)c(OC)cc1Cl`: the inhibition is 17.1%.
`O=C(CSc1nc2c(c(C(F)(F)F)n1)CCCC2)N1c2ccccc2Sc2ccccc21`: the inhibition is 11%.
On to `COc1ccc(S(=O)(=O)N(C)C[C@H]2Oc3ccc(NC(=O)C4CC4)cc3CC(=O)N([C@@H](C)CO)C[C@@H]2C)cc1`, for which the inhibition was -12.4%.
Consider `CNC[C@H]1Oc2ccc(NC(=O)C3CCCCC3)cc2C(=O)N([C@H](C)CO)C[C@@H]1C`, for which the inhibition was 4.94%.
`O=C(CSc1nnc2c(n1)[nH]c1ccccc12)Nc1cccc(C(F)(F)F)c1`: the inhibition is 63.8%.
Regarding `C[C@@H]1CN([C@H](C)CO)C(=O)c2cc(NC(=O)Nc3ccccc3)ccc2O[C@@H]1CN(C)Cc1ccc(Cl)c(Cl)c1`, the inhibition was 34.3%.
For the compound `C[C@H](CO)N1C[C@H](C)[C@@H](CN(C)Cc2ccc(C(F)(F)F)cc2)Oc2c(NC(=O)NC3CCCCC3)cccc2C1=O`, the inhibition is 15.8%.
Next, `C[C@@H]1CN([C@@H](C)CO)C(=O)Cc2cc(NC(=O)Cc3ccccc3)ccc2O[C@@H]1CN(C)Cc1ccc2c(c1)OCO2`: 4.15%; `C[C@@H]1CN([C@@H](C)CO)C(=O)c2cccc(NC(=O)Nc3ccccc3)c2O[C@H]1CN(C)Cc1ccccc1`: 41.2%; `CC(C)(O)C(O)COc1c2occc2cc2ccc(=O)oc12` (centres undefined): -25%.
Next, `Cc1noc(C)c1NC(=O)N(C)C[C@@H]1Oc2ccc(NC(=O)C3CC3)cc2C(=O)N([C@H](C)CO)C[C@@H]1C`: -4.76%; `C[C@@H]1CN([C@H](C)CO)C(=O)c2cccc(NC(=O)Nc3ccc4c(c3)OCO4)c2O[C@H]1CN(C)C(=O)Nc1ccc(F)cc1`: 7.91%.
For the compound `O=C(O)c1cccc(S(=O)(=O)Nc2ccc(O)cc2Sc2nc3ccccc3s2)c1`, the inhibition was 7.04%.
Turning to `C[C@H]1CN([C@@H](C)CO)C(=O)Cc2cc(NC(=O)NC3CCCCC3)ccc2O[C@@H]1CN(C)Cc1ccc(Oc2ccccc2)cc1`, the inhibition is 33.3%.
Turning to `COc1ccc(NC(=O)Nc2cccc3c2O[C@@H](CN(C)S(=O)(=O)c2ccc(C)cc2)[C@H](C)CN([C@@H](C)CO)C3=O)cc1`, the inhibition was -6.48%.
Regarding `COc1ccc(NC(=O)N(C)C[C@H]2Oc3ccc(NS(=O)(=O)c4cccs4)cc3C(=O)N([C@@H](C)CO)C[C@H]2C)cc1`, the inhibition is -5.79%.
As for `CN(C)c1ccc(NC(=O)CN(C)S(=O)(=O)c2ccc(Br)cc2)cc1`, the inhibition is -8.87%.
As for `COc1ccc(NC(=O)Nc2ccc3c(c2)CC(=O)N([C@@H](C)CO)C[C@H](C)[C@@H](CN(C)Cc2ccc4c(c2)OCO4)O3)cc1`, the inhibition was -13.4%.
With `Cc1noc(C)c1NC(=O)Nc1ccc2c(c1)C(=O)N([C@H](C)CO)C[C@H](C)[C@@H](CN(C)C(=O)Nc1ccc(C(F)(F)F)cc1)O2`, the inhibition was -13.6%.
Turning to `C[C@@H]1CN([C@@H](C)CO)C(=O)c2cccc(NS(=O)(=O)c3cn(C)cn3)c2O[C@H]1CN(C)Cc1ccc(Cl)c(Cl)c1`, the inhibition was -17%.
To `CCCN(C)C[C@H]1OCCCC[C@@H](C)Oc2ccc(N(C)C)cc2C(=O)N([C@H](C)CO)C[C@@H]1C` belongs 43.3%; to `O=C(NCCCn1ccnc1)c1cc2c(s1)CCCC2`, 1.51%.
